Reference: PubChem BioAssay AID485360 (National Center for Advancing Translational Sciences (NCATS), 2010)
About 1,500 (0.65%) of roughly 230,000 compounds were called active. Not shown: some 3% with an inconclusive outcome. Calls come from the whole dose curve; as a rule, active = well fitted inhibition curve with a large enough effect; inconclusive = small, poorly fitted or top-dose-only effect; inactive = no such curve, though single readings can be large or run the other way. Shown is part of a subset that was picked to be rich in actives.

Biological target: Lethal(3)malignant brain tumor-like protein 1 (Homo sapiens) (UniProt Q9Y468)
Test: qHTS Assay for the Inhibitors of L3MBTL1; note: nearly all actives have a fitted effect of over 60% in size
Conditions: AlphaScreen L3MBTL1–H3K9me1 peptide binding; series mostly up to 57.1 µM; activity, negative = inhibition: at the top concentration
Description: The histone code is comprised of many post-translational modifications that occur mainly in histone tail peptides. The identity and location of these marks are read by a variety of histone binding proteins that are emerging as important regulators of cellular differentiation and development and are increasingly being implicated in numerous disease states. Small molecule probes that disrupt the interaction between histone binding proteins and chromatin would enable a systematic chemical biology study of proteins that read the histone code and could potentially reveal new targets for drug discovery. However, no such small molecules are known. This dearth of quality molecular probes can largely be attributed to the novelty of the target class and the lack of screening assays. This proposal details the development of the first high-throughput screening assay for the discovery of inhibitors of methyl-lysine binding proteins and how it can be be used to initiate a full-scale discovery effort for antagonists of histone binding proteins. Specifically, this work focuses on an AlphaScreen(tm)-based HTS assay for Malignant Brain Tumor (MBT) domain-containing proteins, which bind to the lower methylation states of lysine residues present in histone tail peptides.
To each well, 2 uL of L3MBTL1 protein (final 50 nM) and 1 uL biotinylated histone peptide monomethylated at Lys9 [b-AHA-H3(1-15)K9me1] (final 75 nM) was added using a nanoliter dispenser. Formation of a protein-peptide complex proceeded at room temperature for 30 min. A Kalypsys pin-tool was employed to transfer 23 nL of library compound solution in DMSO to each well. Cefsulodin, found in a pilot screen of the LOPAC library to be a weak inhibitor of L3MBTL1 binding, was used as an intraplate control with a 16-point titration in duplicate. Following a 30 min incubation of the protein-peptide complex with compounds at room temperature, a mixture of 40 ug/mL each streptavidin-coated donor and nickel chelate acceptor AlphaScreen beads (final 10 ug/mL) was added in a 1 uL dispense for a final volume of 4 uL. Plates were incubated, protected from the light for 30 min at room temperature. Microplates were then be read on an EnVision multilabel plate reader using the 1,536 plate HTS AlphaScreen aperture (excitation time 80 ms, measurement time 240 ms).
% is set by controls: 0 for no effect and ±100 for the full control effect; potency is the fitted concentration of half-maximal effect.

Chain of Lethal(3)malignant brain tumor-like protein 1 (Homo sapiens) (Q9Y468 whole entry, looked up): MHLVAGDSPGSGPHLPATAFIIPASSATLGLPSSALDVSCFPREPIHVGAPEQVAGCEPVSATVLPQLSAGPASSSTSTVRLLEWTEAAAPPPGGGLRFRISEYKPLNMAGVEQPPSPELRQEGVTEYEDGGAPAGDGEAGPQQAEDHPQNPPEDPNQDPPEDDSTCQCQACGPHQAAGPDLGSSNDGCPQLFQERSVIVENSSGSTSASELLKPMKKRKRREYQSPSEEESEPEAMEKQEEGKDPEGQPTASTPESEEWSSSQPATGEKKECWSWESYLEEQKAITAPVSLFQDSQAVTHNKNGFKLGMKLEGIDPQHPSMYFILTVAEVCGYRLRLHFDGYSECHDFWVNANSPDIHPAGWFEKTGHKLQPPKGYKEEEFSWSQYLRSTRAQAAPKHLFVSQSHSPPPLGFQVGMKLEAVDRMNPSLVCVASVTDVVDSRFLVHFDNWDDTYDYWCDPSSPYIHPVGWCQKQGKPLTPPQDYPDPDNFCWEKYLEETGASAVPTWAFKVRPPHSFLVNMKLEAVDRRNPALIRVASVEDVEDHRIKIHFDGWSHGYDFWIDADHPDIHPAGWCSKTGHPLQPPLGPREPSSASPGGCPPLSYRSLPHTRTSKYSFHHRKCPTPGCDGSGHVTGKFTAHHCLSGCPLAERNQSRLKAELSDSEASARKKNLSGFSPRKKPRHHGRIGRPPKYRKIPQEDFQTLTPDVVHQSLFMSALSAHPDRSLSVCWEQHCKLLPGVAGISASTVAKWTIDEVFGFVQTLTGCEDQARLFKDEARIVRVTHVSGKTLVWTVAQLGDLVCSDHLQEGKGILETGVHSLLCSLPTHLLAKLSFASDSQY

Row | Compound | activity, negative = inhibition | Potency
1 | CCOc1ccccc1/C=c1\sc2nc(-c3ccco3)nn2c1=O |  | 15.8 µM (active)
2 | Cc1ccc(S(=O)(=O)CCC(=O)OCC(=O)NCCc2ccc(S(N)(=O)=O)cc2)cc1 | 31.3% (inactive) | 
3 | CN(CC(=O)O)C(=O)c1ccccc1 | 1.31% (inactive) | 
4 | CCOC(=O)N1CCN(C(=O)c2ccccc2SCC(=O)NCC2CCCCC2)CC1 | -4.24% (inactive) | 
5 | Cn1cc[n+](C)c1COc1ccc(C=O)cc1 | 3.68% (inactive) | 
6 | O=C(Nc1ncccc1O)c1ccc(C(=O)c2ccccc2)cc1 | -9.93% (inactive) | 
7 | COC(OC)c1ccnc(SCc2ccccc2Cl)n1 | 30.5% (inactive) | 
8 | CCCCN(C(=O)CCNC(=O)NC12CC3CC(CC(C3)C1)C2)c1c(N)n(CCCC)c(=O)[nH]c1=O | 20.7% (inactive) | 
9 | N#Cc1ccccc1CN1C(=O)S/C(=C/c2cccn2-c2cccc(C(=O)O)c2)C1=O |  | 22.4 µM (active)
10 | O=c1cc(N2CCN(Cc3ccccc3)CC2)c(-c2ccccc2)n[nH]1 | -2.53% (inactive) | 
11 | COc1ccc(-c2nnc(SCC(=O)c3cccs3)o2)c(OC)c1 | -4.94% (inactive) | 
12 | O=C(N/N=C/c1ccco1)c1ccc(C(=O)N/N=C/c2ccco2)o1 | -10.8% (inactive) | 
13 | O=C1CCCC(O)=C1N=Nc1ccc2ncsc2c1 |  | 25.1 µM (active)
14 | CC(C)(C)c1cc(C(=O)N/N=C/c2ccc([N+](=O)[O-])s2)n[nH]1 | 8.1% (inactive) | 
15 | Cn1cccc1/C=C1\SC(=O)N(CC(=O)Nc2ccc(F)cc2)C1=O | 8.81% (inactive) | 
16 | Cc1ccc(C)n1C(Cc1ccccc1)C(=O)O (stereo not drawn) |  | 5.62 µM (active)
17 | c1ccc(NCc2cccc3ccccc23)nc1 | 25.5% (inactive) | 
18 | COc1ccccc1N1CC(C(=O)NCCN2C(=O)S/C(=C\c3cccnc3)C2=O)CC1=O (stereo not drawn) | 3.18% (inactive) | 
19 | CC(OC(=O)c1ccc([N+](=O)[O-])cc1)C(=O)NCC1CCCCC1 (stereo not drawn) | 32.7% (inactive) | 
20 | Oc1ccc2ccccc2c1C=Nc1ccccc1 | -9% (inactive) | 
21 | COc1ccc(C(=O)COC(=O)C(O)c2ccccc2)c(OC)c1 (stereo not drawn) | -0.868% (inactive) | 
22 | COc1cc(OC)cc(C(=O)OCC(=O)Nc2ccc(F)cc2F)c1 | 1.96% (inactive) | 
23 | CCCCOC(=O)Nc1nnc(CC(=O)NCc2ccccc2)s1 | 4.96% (inactive) | 
24 | CCOc1ccc(-n2c(O)c(/C=N/Nc3nnc(C)c(=O)[nH]3)c3ccccc3c2=O)cc1 | -28% (inactive) | 
25 | CCOc1ccc(NC(=O)CCC(=O)N/N=C/c2ccc([N+](=O)[O-])s2)cc1 | -2.55% (inactive) | 
26 | COC(=O)c1ccc(CNC(=O)c2ccc(S(=O)(=O)N3CCCCCC3)cc2)cc1 | -4.44% (inactive) | 
27 | Cc1occc1-c1nnc(SCC(=O)NC2(C#N)CCCC2)n1C | -3.03% (inactive) | 
28 | Cc1ccc(C2(C)NC(=O)N(CC(=O)N3CC(=O)Nc4ccccc43)C2=O)cc1 (stereo not drawn) | 7.53% (inactive) | 
